The test is described as follows: growth inhibition of WT strain, primary screen, mitochondrial fusion inhibitor project, WT and mutant strains, chemical genetic (AID 1362). To be noted: mitochondrial fusion phenotypic screen, at 10 µM.
[1] abbreviates: WT strain, growth inhibition, stronger effect = higher value.

Molecules are shown by their SMILES. Out of some 190,000 compounds screened, about 4,000 (2.1%) were called active. Rule as the data show it: active = inhibition above about 58%; inactive = the rest, inconclusive results apart; tested in S. cerevisiae. Shown is part of a subset that was picked to be rich in actives.

For orientation: inhibition means the change of the read-out against control, counted positive when it falls.

`COC(=O)C1=C(N)Oc2c(oc(CO)cc2=O)C1c1c(F)cccc1Cl` (stereo unspecified): the inhibition is, setting by setting: under setting [1], -8.54% (inactive); (mutant strain inhibition) -4.27%.
For `COC(=O)c1sccc1NC(=O)c1csc2c1CCCC2` the same measures were 71.3% (active) and 48.8%.
As for `CSC1=N/C(=C\C=C\c2cccs2)C(=O)S1`, the inhibition is, setting by setting: under setting [1], 70.3% (active); (mutant strain inhibition) 37.4%.
For `CC(C)C(c1nnnn1C(C)(C)C)N1CCN(Cc2cccnc2)CC1` (stereo unspecified) the same measures were -10.2% (inactive) and 0.92%.
As for `CCOc1cccc(/C=C/c2ccc3ccccc3n2)c1OC(C)=O`, the inhibition is 33% (inactive) under setting [1] and 25.6% (mutant strain inhibition).
For `CN(C)c1ccnc2sc(C(=O)c3ccccc3)c(N)c12` the same measures were 38.8% (inactive) and 22.2%.
For `CCN(CC)CC(=O)Nc1sc2c(c1C(=O)c1ccccc1C)CCC2` the same measures were 56.7% (inactive) and 9.28%.
For `Cc1ccc(NC(=S)N/N=C2/CCCc3c(C)cc(C)cc32)cc1` the same measures were 23.1% (inactive) and 23.1%.
`COC(=O)c1ccc(C2C3=C(Nc4nnnn42)c2ccccc2OC3)cc1` (stereo unspecified): the inhibition under setting [1] is 98.5% (active) and the inhibition (mutant strain inhibition) was -8.54%.
`CCCn1c(=S)[nH]c2ccc(C(F)(F)F)cc21`: the inhibition is 2.77% (inactive) under setting [1] and 12.1% (mutant strain inhibition).
For `N#CC1(C#N)C(C(=O)C23CC4CC(CC(C4)C2)C3)C12CCOCC2` (stereo unspecified) the same measures were 21.5% (inactive) and 11.6%.
On to `COc1ccc(-c2nn(-c3ccccc3)cc2/C=N/Nc2ccccn2)cc1OC`, for which the inhibition is, setting by setting: under setting [1], 60.2% (active); (mutant strain inhibition) 31.9%.
For `CN(C)CCOc1ccc(Cl)cc1C(C)(C)C` the same measures were 27.8% (inactive) and 4.52%.
For `COc1ccc(OC)c(C(=O)CSc2nnc(-c3cccs3)o2)c1` the same measures were -7.87% (inactive) and -26.6%.
For `CC1CCN(CCC(=O)Nc2ccccc2)CC1` the same measures were -7.63% (inactive) and -10%.
Consider `Cc1ccccc1CN1C[C@@H]2C[C@@H](c3ccc4nsnc4c3)N3CCC[C@@]23C1=O`, for which the inhibition by setting is: under setting [1], 7.94% (inactive); (mutant strain inhibition) 5.04%.
Consider `Cc1ccc2cc(C#N)c(NCCNC(=S)NCCCN3CCOCC3)nc2c1`, for which the inhibition by setting is: under setting [1], 10.9% (inactive); (mutant strain inhibition) 3.33%.
For `CC(=O)NC1C(Oc2ccc(C=O)cc2)OC(COC(C)=O)C(OC(C)=O)C1OC(C)=O` (stereo unspecified) the same measures were -6.93% (inactive) and -11.4%.
For `CC(/C=C/c1ccccc1)=N\NC(=O)C1CC1(C)c1ccccc1` (stereo unspecified) the same measures were 71.7% (active) and 59.3%.
Consider `COc1ccc(Cl)cc1N(CC(=O)N1CCCCC1)S(C)(=O)=O`, for which the inhibition runs as follows: under setting [1], 11.8% (inactive); (mutant strain inhibition) 0.08%.
For `O=C(Nc1cccc(S(=O)(=O)Nc2ccc(Cl)cc2)c1)c1ccc2c(c1)OCCO2` the same measures were 63.7% (active) and 29.9%.
Consider `S=C(NCCc1ccccc1)NCC1CCCO1` (stereo unspecified), for which the inhibition was -1.69% (inactive) under setting [1] and 7.51% (mutant strain inhibition).
For `CCc1[nH]nc(C(=O)N2CCCC(CNS(=O)(=O)c3cccs3)C2)c1C` (stereo unspecified) the same measures were -19% (inactive) and 4.29%.
For `COCC(C)NCc1cc(Br)ccc1OC` (stereo unspecified) the same measures were 7.52% (inactive) and 7.1%.
For `c1ccc2c(NCC3CCCO3)nc(-c3ccncc3)nc2c1` (stereo unspecified) the same measures were -20% (inactive) and -11%.
For the compound `Cc1ccc(Cl)cc1NC(=O)C1CCN(S(C)(=O)=O)CC1`, the inhibition under setting [1] was -9.34% (inactive) and the inhibition (mutant strain inhibition) was -12.3%.
In the case of `CC(=O)OC(COc1ccc(F)cc1)Cn1cnc2ccccc21` (stereo unspecified), the inhibition reads like this: under setting [1], -0.37% (inactive); (mutant strain inhibition) 4.78%.
For `OCCC1CN(Cc2cccc(O)c2)CCN1CCc1ccccc1` (stereo unspecified), the inhibition runs as follows: under setting [1], 9.78% (inactive); (mutant strain inhibition) 8.67%.
With `CCOC(=O)N1CCN(S(=O)(=O)c2cc(Br)cc3c2N(C(=O)C2CC2)CC3)CC1`, the inhibition under setting [1] is -4.28% (inactive) and the inhibition (mutant strain inhibition) came to 4.16%.
For `c1ccc(-c2cn3c(n2)CCc2ccc4cccnc4c2-3)cc1` the same measures were 67.5% (active) and 4.75%.
With `CC1(C)CC(=O)c2cnc3nc4ccccc4n3c2C1`, the inhibition is 16.6% (inactive) under setting [1] and -7.45% (mutant strain inhibition).
For `CCOc1ccc(-c2n[nH]c(C)c2-c2ccccn2)c(O)c1` the same measures were -20.5% (inactive) and 3.26%.
For `Cc1[nH]c2ccccc2c1/C=C(/C#N)C(=O)NC(C)C` the same measures were -14% (inactive) and -5.17%.
As to `CCCOc1ccc(C(=O)C(CCC(CNCC)C(=O)c2ccc(OCCC)cc2)CNCC)cc1` (stereo unspecified), the inhibition runs as follows: under setting [1], 72.9% (active); (mutant strain inhibition) 35.9%.
For `CCn1c(SCC(=O)Nc2nc3ccc(OC)cc3s2)nnc1-c1ccoc1C`, the inhibition by setting is: under setting [1], 42% (inactive); (mutant strain inhibition) 9.68%.
For `CC(C)CN1CCNC(=O)C1CC(=O)N(C)CC1CCOCC1` (stereo unspecified) the same measures were -4.62% (inactive) and -8.09%.
For `Cc1ccc(NC(=O)c2csc3c2CCCC3)cc1` the same measures were 11.5% (inactive) and 21.5%.
In the case of `CS(=O)(=O)N(CC(=O)NC1CCCC1)Cc1ccc(F)cc1`, the inhibition by setting is: under setting [1], 1.23% (inactive); (mutant strain inhibition) -0.09%.
On to `CCN(CCCNC(=O)CSc1cc(=O)n(C)c2cc(Cl)ccc12)Cc1ccccc1`, for which the inhibition under setting [1] is -10.6% (inactive) and the inhibition (mutant strain inhibition) is -11.8%.
Consider `COCCNC(=S)Nc1cc(S(=O)(=O)N2CCOCC2)ccc1N1CCCCC1`, for which the inhibition under setting [1] was 22% (inactive) and the inhibition (mutant strain inhibition) stood at 22.7%.
`Clc1ccc(-c2ncc3ccccn23)c(Cl)c1`: the inhibition was 24.3% (inactive) under setting [1] and 2.24% (mutant strain inhibition).
For `COC(=O)C1=C(C)NC(=O)/C1=C/c1ccc(CNS(=O)(=O)c2ccc(C)cc2)o1` the same measures were -8.5% (inactive) and 0.18%.
`CC1(C)CCCC2=C1CC1C(=O)N(c3ccccc3)C(=O)C1C2` (stereo unspecified): the inhibition runs as follows: under setting [1], 6.4% (inactive); (mutant strain inhibition) -1.63%.

Source of the values: PubChem BioAssay AID1362 (SRMLSC, 2008).
